{"source": "the supplement of paper PMC11732987", "about": "“Enantioselective OTUD7B fragment discovery through chemoproteomics screening and high-throughput optimisation” (Communications Chemistry, 2025)", "test_in_all_cases": "log2 ratio of Biotin-Ahx-Ub-VS probe labelling (fragment/DMSO); higher = less target engagement (more negative = stronger competition), active = hit call of the paper (q ≤ 0.05, log2 ratio ≤ -1)", "conditions_in_all_cases": "compound concentration: 200 uM; treatment time: 3 h", "key": {"OTUD6B": {"biological_target": "T1, OTUD6B (UniProt Q8N6M0)", "T1 sequence (whole entry)": "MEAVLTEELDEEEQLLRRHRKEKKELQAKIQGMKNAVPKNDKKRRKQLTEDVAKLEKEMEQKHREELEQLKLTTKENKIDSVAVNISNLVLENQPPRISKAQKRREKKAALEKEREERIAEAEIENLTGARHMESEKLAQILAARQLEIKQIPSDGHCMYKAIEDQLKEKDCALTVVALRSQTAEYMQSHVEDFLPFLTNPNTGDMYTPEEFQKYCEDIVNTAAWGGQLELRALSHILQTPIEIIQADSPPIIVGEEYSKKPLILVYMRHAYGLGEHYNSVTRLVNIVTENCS", "outline": "(§1)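 Fragment (200 µM) or vehicle was incubated for 3 h with triplicate HEK293T lysate samples of 495 µg, which were then treated with Biotin-Ahx-Ub-VS at 0.5 µM final for 1 h. Labelled DUBs were enriched on NeutrAvidin, digested with LysC and trypsin, and analysed by diaPASEF LC-MS/MS. Values are average log2 fragment/vehicle ratios from an unpaired t-test on global-median-normalised Spectronaut label-free quantities, using proteins with ≥2 unique peptides.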"}, "OTUD7B": {"biological_target": "T2, OTUD7B (UniProt Q6GQQ9)", "T2 sequence (whole entry)": "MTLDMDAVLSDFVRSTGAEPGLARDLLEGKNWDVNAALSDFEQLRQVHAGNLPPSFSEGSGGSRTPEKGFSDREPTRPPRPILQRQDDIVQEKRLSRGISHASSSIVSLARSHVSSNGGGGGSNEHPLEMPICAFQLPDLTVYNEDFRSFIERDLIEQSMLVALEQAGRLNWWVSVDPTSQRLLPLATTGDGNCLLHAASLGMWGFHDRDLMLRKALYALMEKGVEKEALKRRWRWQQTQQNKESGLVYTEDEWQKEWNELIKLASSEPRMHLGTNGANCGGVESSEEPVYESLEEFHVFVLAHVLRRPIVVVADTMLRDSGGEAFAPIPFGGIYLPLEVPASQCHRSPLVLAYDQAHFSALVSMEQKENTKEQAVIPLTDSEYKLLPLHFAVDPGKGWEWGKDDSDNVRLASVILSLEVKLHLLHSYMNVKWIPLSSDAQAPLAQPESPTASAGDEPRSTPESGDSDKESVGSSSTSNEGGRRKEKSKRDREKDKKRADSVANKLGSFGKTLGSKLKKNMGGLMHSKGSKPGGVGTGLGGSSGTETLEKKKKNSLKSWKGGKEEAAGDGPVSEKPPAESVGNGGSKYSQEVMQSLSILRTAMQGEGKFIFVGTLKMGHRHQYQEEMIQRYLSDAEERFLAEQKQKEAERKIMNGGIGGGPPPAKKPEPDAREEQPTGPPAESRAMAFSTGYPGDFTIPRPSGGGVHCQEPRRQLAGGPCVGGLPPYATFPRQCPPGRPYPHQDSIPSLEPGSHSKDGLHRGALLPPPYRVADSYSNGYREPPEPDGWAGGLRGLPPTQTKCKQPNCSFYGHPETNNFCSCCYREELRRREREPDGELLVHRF", "outline": "as §1"}, "PRPF8": {"biological_target": "PRPF8 (UniProt Q6P2Q9)", "outline": "as §1"}, "PSMD7": {"biological_target": "T3, PSMD7 (UniProt P51665)", "T3 sequence (whole entry)": "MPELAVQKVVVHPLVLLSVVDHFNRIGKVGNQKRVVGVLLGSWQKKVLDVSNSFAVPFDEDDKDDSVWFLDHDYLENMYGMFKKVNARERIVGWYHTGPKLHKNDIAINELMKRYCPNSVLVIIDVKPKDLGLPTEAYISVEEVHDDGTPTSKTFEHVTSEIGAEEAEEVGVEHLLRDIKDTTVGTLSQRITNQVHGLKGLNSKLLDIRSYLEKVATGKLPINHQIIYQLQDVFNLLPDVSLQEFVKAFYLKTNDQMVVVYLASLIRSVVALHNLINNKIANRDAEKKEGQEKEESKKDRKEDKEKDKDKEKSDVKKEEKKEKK", "outline": "as §1"}, "UCHL1": {"biological_target": "UCHL1 (UniProt P09936)", "sequence (P09936 whole entry, looked up)": "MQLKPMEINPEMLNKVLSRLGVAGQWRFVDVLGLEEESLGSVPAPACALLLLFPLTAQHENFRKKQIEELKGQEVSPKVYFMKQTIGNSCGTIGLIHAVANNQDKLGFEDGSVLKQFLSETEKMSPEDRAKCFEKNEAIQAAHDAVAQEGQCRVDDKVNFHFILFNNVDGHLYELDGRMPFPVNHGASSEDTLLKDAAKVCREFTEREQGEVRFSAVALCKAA", "outline": "as §1"}, "UCHL3": {"biological_target": "T4, UCHL3 (UniProt P15374)", "T4 sequence (whole entry)": "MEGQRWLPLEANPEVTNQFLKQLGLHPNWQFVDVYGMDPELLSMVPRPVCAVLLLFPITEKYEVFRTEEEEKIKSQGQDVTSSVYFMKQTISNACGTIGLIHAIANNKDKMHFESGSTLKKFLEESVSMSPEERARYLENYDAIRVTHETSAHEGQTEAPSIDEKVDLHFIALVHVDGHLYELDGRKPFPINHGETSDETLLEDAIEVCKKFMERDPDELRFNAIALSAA", "outline": "as §1"}, "UCHL5": {"biological_target": "T5, UCHL5 (UniProt Q9Y5K5)", "T5 sequence (whole entry)": "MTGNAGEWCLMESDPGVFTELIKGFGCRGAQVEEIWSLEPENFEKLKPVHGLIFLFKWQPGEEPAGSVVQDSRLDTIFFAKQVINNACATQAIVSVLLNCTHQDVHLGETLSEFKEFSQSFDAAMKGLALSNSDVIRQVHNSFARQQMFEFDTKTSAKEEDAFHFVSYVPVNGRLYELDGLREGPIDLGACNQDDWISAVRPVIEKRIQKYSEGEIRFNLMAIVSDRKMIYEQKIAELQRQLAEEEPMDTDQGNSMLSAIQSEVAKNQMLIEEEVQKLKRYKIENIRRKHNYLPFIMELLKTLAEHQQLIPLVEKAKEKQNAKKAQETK", "outline": "as §1"}, "USP10": {"biological_target": "USP10 (UniProt Q14694)", "sequence (Q14694 whole entry)": "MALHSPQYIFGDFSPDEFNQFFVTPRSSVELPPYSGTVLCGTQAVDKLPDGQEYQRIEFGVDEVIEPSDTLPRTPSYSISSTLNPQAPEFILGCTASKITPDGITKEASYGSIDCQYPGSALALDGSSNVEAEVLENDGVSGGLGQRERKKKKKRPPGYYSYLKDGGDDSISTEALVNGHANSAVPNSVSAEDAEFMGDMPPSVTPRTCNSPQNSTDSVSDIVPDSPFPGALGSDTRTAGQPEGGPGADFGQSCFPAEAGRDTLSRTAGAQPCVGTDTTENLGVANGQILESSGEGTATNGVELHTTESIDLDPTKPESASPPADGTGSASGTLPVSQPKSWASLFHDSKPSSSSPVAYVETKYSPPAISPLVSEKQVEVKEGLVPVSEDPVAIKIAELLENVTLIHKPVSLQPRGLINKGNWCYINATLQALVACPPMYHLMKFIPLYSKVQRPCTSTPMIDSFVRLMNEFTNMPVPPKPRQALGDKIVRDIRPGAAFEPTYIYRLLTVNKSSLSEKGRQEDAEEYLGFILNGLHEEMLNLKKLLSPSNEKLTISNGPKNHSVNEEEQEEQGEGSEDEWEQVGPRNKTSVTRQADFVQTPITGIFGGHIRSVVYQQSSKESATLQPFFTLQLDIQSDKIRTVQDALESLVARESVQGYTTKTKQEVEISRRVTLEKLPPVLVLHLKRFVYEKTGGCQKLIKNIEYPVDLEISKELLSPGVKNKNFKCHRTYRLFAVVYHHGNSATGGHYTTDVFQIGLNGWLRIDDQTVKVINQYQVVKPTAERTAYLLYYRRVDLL", "outline": "as §1"}, "USP15": {"biological_target": "T6, USP15 (UniProt Q9Y4E8)", "T6 sequence (whole entry)": "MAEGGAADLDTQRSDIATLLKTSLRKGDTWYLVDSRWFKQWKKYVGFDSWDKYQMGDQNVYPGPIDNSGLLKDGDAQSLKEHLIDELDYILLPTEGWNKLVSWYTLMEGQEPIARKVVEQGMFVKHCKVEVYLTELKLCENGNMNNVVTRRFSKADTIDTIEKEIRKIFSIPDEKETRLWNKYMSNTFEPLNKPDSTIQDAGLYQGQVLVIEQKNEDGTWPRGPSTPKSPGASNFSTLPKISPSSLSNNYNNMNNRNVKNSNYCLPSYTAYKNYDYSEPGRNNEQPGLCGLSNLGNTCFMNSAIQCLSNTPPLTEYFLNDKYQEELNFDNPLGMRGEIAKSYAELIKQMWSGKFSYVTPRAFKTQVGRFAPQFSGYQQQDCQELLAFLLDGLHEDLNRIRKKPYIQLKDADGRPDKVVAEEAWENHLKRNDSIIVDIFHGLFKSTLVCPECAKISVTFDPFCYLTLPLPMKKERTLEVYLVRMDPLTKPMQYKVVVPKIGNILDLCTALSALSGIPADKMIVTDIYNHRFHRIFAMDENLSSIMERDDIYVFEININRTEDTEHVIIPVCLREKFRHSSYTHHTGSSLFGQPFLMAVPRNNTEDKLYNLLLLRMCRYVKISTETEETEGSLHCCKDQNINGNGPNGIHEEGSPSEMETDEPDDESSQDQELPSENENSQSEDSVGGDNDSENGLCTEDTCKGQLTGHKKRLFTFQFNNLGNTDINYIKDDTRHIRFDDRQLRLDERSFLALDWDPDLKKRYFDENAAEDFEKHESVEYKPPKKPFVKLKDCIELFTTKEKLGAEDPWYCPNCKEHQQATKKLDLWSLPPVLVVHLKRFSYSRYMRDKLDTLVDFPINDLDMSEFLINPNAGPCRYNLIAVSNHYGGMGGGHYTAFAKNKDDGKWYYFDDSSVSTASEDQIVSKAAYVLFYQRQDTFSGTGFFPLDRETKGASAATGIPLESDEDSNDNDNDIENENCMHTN", "outline": "as §1"}, "USP16": {"biological_target": "USP16 (UniProt Q9Y5T5)", "sequence (Q9Y5T5 whole entry, looked up)": "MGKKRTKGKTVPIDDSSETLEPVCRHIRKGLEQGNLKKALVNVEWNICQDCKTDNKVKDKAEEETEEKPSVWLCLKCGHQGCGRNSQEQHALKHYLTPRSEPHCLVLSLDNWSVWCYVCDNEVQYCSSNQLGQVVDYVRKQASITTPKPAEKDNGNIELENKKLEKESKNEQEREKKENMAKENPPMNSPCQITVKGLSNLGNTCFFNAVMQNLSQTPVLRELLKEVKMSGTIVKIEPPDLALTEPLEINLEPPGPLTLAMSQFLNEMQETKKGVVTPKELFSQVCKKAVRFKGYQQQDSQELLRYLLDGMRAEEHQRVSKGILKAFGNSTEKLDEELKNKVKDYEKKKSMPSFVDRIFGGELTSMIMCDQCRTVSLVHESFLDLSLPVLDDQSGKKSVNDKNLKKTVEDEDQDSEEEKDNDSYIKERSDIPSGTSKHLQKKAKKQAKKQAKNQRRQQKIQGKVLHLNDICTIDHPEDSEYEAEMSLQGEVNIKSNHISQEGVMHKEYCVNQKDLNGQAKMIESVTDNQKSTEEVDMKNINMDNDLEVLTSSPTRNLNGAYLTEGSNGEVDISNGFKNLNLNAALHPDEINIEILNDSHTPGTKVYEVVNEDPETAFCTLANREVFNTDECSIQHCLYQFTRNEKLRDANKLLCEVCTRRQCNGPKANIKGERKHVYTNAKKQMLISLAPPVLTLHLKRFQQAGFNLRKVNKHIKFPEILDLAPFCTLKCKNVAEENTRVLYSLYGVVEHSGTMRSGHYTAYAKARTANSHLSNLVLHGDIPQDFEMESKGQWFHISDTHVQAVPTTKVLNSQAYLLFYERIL", "outline": "as §1"}}, "note": "Values without a mark were called inactive.", "data": [{"smiles": "O=C(CCl)N1CCc2ccccc2C(O)C1", "note": "(stereo not given)", "values": [{"measurement": "log2 ratio of Biotin-Ahx-Ub-VS probe labelling", "setting": "OTUD6B", "result": -0.357}, {"measurement": "log2 ratio of Biotin-Ahx-Ub-VS probe labelling", "setting": "OTUD7B", "result": "-1.21 (active)"}, {"measurement": "log2 ratio of Biotin-Ahx-Ub-VS probe labelling", "setting": "PRPF8", "result": 0.137}, {"measurement": "log2 ratio of Biotin-Ahx-Ub-VS probe labelling", "setting": "PSMD7", "result": -0.212}, {"measurement": "log2 ratio of Biotin-Ahx-Ub-VS probe labelling", "setting": "UCHL1", "result": "-1.58 (active)"}, {"measurement": "log2 ratio of Biotin-Ahx-Ub-VS probe labelling", "setting": "UCHL3", "result": -0.197}, {"measurement": "log2 ratio of Biotin-Ahx-Ub-VS probe labelling", "setting": "UCHL5", "result": -0.317}, {"measurement": "log2 ratio of Biotin-Ahx-Ub-VS probe labelling", "setting": "USP10", "result": -0.14}, {"measurement": "log2 ratio of Biotin-Ahx-Ub-VS probe labelling", "setting": "USP15", "result": -0.392}, {"measurement": "log2 ratio of Biotin-Ahx-Ub-VS probe labelling", "setting": "USP16", "result": 0.132}]}]}
